Results filed as inconclusive are left out. A call without a number means that no potency is given here. The source made the active and inactive calls. Calls follow the shape of the dose curve; as a rule, active = well fitted curve in the direction sought with a large enough effect; inconclusive = small, poorly fitted or top-dose-only effect, or another doubt; inactive = no such curve, though single readings can be large; an effect the other way counts as inactive or inconclusive.
Tests used:
[1] = qHTS to identify inhibitors of the type 1 interferon - major histocompatibility complex class I in skeletal muscle: primary screen against the NCATS Pharmaceutical Collection (AID 1347407);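 also: luminescence of HiBiT knocked into endogenous HLA-B as interferon-induced MHC class I level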
Summary of the method: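 A qHTS format is used: 8-point, 1:5 compound series with 46 uM top final concentration, applied alongside 4 ng/ml IFN-beta to HLA-B*08:01-HiBiT knock-in myoblasts. Luminescence is measured after 24 h treatment.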

[2] = molecular target: Protein phosphatase 1D (Homo sapiens) (UniProt O15297); assay: RapidFire Mass Spectrometry qHTS Assay for Modulators of WT P53-Induced Phosphatase 1 (WIP1) (AID 1347424);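 also: amount of dephosphorylated VEPPL-S-QETFS peptide product formed by WIP1; series mostly up to about 63 µM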
Summary of the method: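 Mass-spectrometric measurement of dephosphorylated peptide after a 5 min room-temperature reaction of 10 nM WIP1 with 2 uM phosphopeptide, following 1 h compound preincubation in 30 mM MgCl2 buffer.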

[3] = molecular target: Protein phosphatase 1D (Homo sapiens) (UniProt O15297); assay: Rhodamine-PBP qHTS Assay for Modulators of WT P53-Induced Phosphatase 1 (WIP1) (AID 1347425)
Summary of the method: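 The read-out is the change in Rhodamine-PBP fluorescence (f1 - f0, ex 525/em 598 nm) as Pi is released, read each minute for 11 min. Final reaction: 5 nM WIP1, 10 uM phosphopeptide VEPPL-pS-QETFS, 10 uM Rh-PBP, 50 mM Tris-HCl pH 7.5, 30 mM MgCl2. Compound was preincubated with enzyme for 1 hour at room temperature.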

[4] = tested on: Zika virus NS2B-NS3 protease (unlinked complex); assay: Primary screen GU Rhodamine qHTS for Zika virus inhibitors: Unlinked NS2B-NS3 protease assay (AID 1347159); also: nearly all actives have a fitted effect of over 60% in size
Summary of the method: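 Percent inhibition came from the 15-min rise in Rhodamine110 fluorescence (1.5 microM substrate, ~15% conversion), normalized to no-inhibitor and no-enzyme wells and Hill-fitted. Unlinked protease, 25 nM, pH 8.0 Tris buffer; compounds up to 114 microM, 15-min preincubation.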

[5] = tested on: Zika virus NS2B-NS3 protease (linked construct); assay: Primary screen NINDS Rhodamine qHTS for Zika virus inhibitors (AID 1347160); settings: outcome: dose series up to 57.1 µM unless noted; also: nearly all actives have a fitted effect of over 55% in size
Summary of the method: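 Rhodamine110-peptide cleavage (1.5 µM substrate) by 25 nM linked NS2B-NS3 enzyme at pH 8.0 (Tris, Tween 20), after 15 min RT preincubation with compounds; 15-min fluorescence change normalized to controls and Hill-fitted.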

[6] = Vero cells viability qHTS for Zika virus inhibitors (AID 1347167)
Summary of the method: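 To flag cytotoxic protease inhibitors, viability is measured by ATP-dependent luminescence (CellTiter Glo) after cells attached overnight receive compound for 24 to 48 hours in DMEM with 4% FBS.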

[7] = Tertiary RLuc qRT-PCR qHTS assay for Zika virus inhibitors (AID 1347169); also: potency is read from the fitted curve at half-maximal effect; nearly all actives have a fitted effect of over 55% in size
Summary of the method: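 Inhibition of ZIKV-RLuc replication in Vero cells, read as Renilla luminescence 1-1.5 hrs after live-cell substrate addition, following 48-72 hrs infection at MOI 1-2 in presence of compound.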

[8] = molecular target: Lysine-specific demethylase 5B (Homo sapiens) (UniProt Q9UGL1); assay: Optimization screen for KDM5B Histone Demethylases FDH coupled qHTS against the LOPAC library (AID 1347166)
Summary of the method: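 KDM5BDeltaAP (200nM final) in 50mM HEPES pH 7.5, 0.01% Tween-20 was preincubated with compound for 10 min at room temperature. A substrate mix of 12.5uM H3K4Me3, 25uM a-ketoglutarate, ascorbate, Fe2+, NAD+ and formaldehyde dehydrogenase was then added. NADH fluorescence (340/450 nm) was read initially and after 30 min.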

[9] = qHTS to identify inhibitors of the type 1 interferon - major histocompatibility complex class I in skeletal muscle: primary screen against the NCATS LOPAC collection (AID 1347405);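 also: human myoblasts with HiBiT tag on endogenous HLA-B stimulated by IFN-beta; lytic HiBiT luminescence reporting HLA-B protein level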
Summary of the method: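 IFN-beta-stimulated (4 ng/ml) HLA-B HiBiT knock-in myoblasts, compound-treated 24 hrs up to 46 uM final; signal via LgBiT complementation and furimazine luminescence.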

[10] = qHTS for inhibitors of adenylyl cyclases using a fission yeast platform: a pilot screen against the NCATS LOPAC library (AID 1347410)
Summary of the method: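 Inhibition of GNAS-stimulated AC9 activity in S. pombe was inferred from derepression of a PKA-repressed fbp1-GFP reporter, measured as cytometric fluorescence after 18 h at 30C with compounds at up to 57 µM.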

[11] = Validation qHTS assay for inhibitors of Activation Induced Cytidine Deaminase (AID): UDG Counterscreen signal (AID 1347427)
Summary of the method: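 Fluorescence at 560 nm excitation, 665 nm emission reports UDG signal after 250 mM NaOH (2x) addition and 30 min. Enzymes (AID 1 uM, UDG 2 U/mL, at 4/3x) preincubated 10 min with compound, then 4 h with 4x 250 nM DJC20/DJC23 substrate at room temperature.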

Chain of Protein phosphatase 1D (Homo sapiens) (O15297 whole entry, looked up): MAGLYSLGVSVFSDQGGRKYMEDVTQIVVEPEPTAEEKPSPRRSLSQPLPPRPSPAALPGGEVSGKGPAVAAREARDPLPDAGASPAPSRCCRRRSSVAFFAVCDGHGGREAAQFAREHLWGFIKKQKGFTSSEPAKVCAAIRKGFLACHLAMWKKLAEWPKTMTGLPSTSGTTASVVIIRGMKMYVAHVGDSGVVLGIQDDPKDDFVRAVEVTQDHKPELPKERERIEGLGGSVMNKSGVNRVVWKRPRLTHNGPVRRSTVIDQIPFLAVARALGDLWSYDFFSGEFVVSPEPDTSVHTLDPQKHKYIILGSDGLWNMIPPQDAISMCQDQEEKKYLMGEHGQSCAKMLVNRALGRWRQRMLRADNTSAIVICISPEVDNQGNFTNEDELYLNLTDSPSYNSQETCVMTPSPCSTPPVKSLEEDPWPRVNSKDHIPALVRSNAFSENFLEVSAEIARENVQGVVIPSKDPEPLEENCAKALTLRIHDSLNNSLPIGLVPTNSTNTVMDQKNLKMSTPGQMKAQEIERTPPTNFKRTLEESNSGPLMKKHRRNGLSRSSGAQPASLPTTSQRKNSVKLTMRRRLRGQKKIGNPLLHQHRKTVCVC
Chain of Lysine-specific demethylase 5B (Homo sapiens) (Q9UGL1 whole entry, looked up): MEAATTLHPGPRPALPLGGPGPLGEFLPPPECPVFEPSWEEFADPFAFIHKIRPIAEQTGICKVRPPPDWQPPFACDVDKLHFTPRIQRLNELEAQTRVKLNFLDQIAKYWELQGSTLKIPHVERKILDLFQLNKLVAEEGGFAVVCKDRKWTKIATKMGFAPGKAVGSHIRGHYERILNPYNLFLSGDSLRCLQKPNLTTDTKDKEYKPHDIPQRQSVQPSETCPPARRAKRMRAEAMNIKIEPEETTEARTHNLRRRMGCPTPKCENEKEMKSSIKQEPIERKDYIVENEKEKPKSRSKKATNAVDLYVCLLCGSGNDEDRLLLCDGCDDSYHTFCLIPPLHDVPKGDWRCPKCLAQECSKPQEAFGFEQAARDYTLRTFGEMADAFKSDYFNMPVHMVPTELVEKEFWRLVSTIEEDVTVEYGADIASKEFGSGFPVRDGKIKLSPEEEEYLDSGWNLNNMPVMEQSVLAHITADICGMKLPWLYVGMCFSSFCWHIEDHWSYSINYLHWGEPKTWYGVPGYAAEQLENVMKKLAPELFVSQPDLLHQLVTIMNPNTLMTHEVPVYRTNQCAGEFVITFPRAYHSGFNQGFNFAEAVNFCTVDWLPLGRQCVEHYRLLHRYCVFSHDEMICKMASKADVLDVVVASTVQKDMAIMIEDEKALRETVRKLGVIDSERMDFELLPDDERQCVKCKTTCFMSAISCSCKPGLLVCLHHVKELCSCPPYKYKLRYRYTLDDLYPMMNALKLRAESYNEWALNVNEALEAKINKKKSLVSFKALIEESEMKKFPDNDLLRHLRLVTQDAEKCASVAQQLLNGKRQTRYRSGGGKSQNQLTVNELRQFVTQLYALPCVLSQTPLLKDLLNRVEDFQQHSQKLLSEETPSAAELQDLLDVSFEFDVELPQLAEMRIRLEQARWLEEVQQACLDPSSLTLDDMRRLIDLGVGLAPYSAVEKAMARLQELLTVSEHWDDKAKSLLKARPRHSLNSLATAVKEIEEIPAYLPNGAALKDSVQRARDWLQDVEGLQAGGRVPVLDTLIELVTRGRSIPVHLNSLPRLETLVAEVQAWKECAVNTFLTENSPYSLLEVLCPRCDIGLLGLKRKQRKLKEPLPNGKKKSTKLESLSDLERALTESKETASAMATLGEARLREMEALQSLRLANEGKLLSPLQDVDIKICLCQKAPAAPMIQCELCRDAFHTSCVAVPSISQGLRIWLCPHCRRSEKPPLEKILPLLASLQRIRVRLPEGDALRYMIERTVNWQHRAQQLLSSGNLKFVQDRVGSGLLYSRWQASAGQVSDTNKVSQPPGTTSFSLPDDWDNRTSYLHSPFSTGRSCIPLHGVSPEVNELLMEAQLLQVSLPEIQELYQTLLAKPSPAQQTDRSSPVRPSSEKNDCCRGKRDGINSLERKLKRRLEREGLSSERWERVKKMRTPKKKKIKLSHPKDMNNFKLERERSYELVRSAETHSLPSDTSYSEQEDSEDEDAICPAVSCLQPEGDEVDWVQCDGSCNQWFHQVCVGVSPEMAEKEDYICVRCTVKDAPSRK

c1ccc2c(c1)CCc1ccccc1N2
Potency [1]: inactive | Potency [2]: inactive | outcome [3]: inactive

CSc1ccc(/C=C2/C(C)=C(CC(=O)O)c3cc(F)ccc32)cc1
Potency [1]: inactive

CCCCCCn1c(=O)c2c(ncn2C)n(C)c1=O
Potency [1]: inactive | Potency [2]: inactive | outcome [3]: inactive

OC1(c2ccc(Cl)c(C(F)(F)F)c2)CCN(CCCC(c2ccc(F)cc2)c2ccc(F)cc2)CC1
Potency [4]: inactive | outcome [5]: inactive | Potency [2]: inactive | outcome [3]: inactive

COc1c(C)c2c(c(O)c1C/C=C(\C)CCC(=O)OCCN1CCOCC1)C(=O)OC2
outcome [6]: inactive | Potency [7]: 739 nM (active) | Potency [2]: inactive | outcome [3]: inactive

CC(C)OC(=O)c1cc2c(OCC(O)CNC(C)(C)C)cccc2[nH]1 (configuration not stated)
Potency [1]: inactive | Potency [2]: inactive | outcome [3]: inactive

CCCCC/C=C\C/C=C\CCCCCCCC(=O)NC(C)c1ccccc1 (configuration not stated)
Potency [1]: inactive | Potency [2]: inactive | outcome [3]: inactive

CCn1ccc(NS(=O)(=O)c2ccc(N)cc2)nc1=O
Potency [1]: inactive | Potency [2]: inactive | outcome [3]: inactive

C#CC(C)(CC)OC(=O)c1ccccc1C(=O)O (configuration not stated)
Potency [1]: inactive | Potency [2]: inactive | outcome [3]: inactive

O=C1NC2CCCCN2C12CCN(CCCN1c3ccccc3CCc3ccc(Cl)cc31)CC2 (configuration not stated)
Potency [4]: inactive | outcome [5]: inactive | Potency [2]: inactive | outcome [3]: inactive

Nc1nc2ccccc2n1Cc1ccc(F)cc1
Potency [1]: inactive | Potency [2]: inactive | outcome [3]: inactive

O=C(Oc1ccccc1)c1cccc(C(=O)Oc2ccccc2)c1
Potency [1]: inactive | Potency [2]: inactive | outcome [3]: inactive

O=C1Cc2cc(Cl)ccc2N1
Potency [1]: inactive | Potency [2]: inactive | outcome [3]: inactive

CC(C)=CCC/C(C)=C/CC/C(C)=C/C(=O)OCC(=O)[C@@]1(O)CC[C@H]2[C@@H]3CCC4=CC(=O)C=C[C@]4(C)[C@H]3[C@@H](O)C[C@@]21C
Potency [1]: inactive | Potency [2]: inactive | outcome [3]: inactive

Cc1cccc(N(C)C(=S)Oc2ccc3c(c2)CCC3)c1
Potency [4]: inactive | outcome [5]: inactive | Potency [1]: inactive | Potency [2]: inactive | outcome [3]: inactive

CN(C)c1cc2c(Nc3ccc4c(cnn4Cc4ccccc4)c3)ncnc2cn1
outcome [5]: inactive | outcome [8]: inactive | Potency [9]: inactive | outcome [10]: inactive | outcome [11]: inactive

CCOC(=O)C1=C(C)NC(C)=C(C(=O)OCC)C1c1ccccc1/C=C/C(=O)OC(C)(C)C
Potency [2]: inactive | outcome [3]: inactive

C1=CC2C3C=CC(C3)C2C1 (configuration not stated)
Potency [1]: inactive | Potency [2]: inactive | outcome [3]: inactive

Cc1cc(OCCOCC[N+](C)(C)Cc2ccccc2)ccc1C(C)(C)CC(C)(C)C
Potency [2]: inactive | outcome [3]: inactive

CCCCCCCCCCCCCCCC[n+]1ccccc1
Potency [2]: inactive | outcome [3]: inactive

From PubChem BioAssay (NCATS)
